HT1080-NT tox: kills 2HG-producing HT-1080-NT fibrosarcoma cells; actives 1.6% (n = 360,000); Potency, µM (series often up to 46.1 µM), inactives show at the top dose activity, negative = less viability, usual class: cytotoxic; HT-1080-NT fibrosarcoma viability, CellTiter-Glo ATP luminescence, 48 h;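 note: NT is the 2HG producing partner of a matched IDH1 knockdown line; potency is the fitted concentration of half-maximal effect; 0% = DMSO-treated cells and -100% = media-only wells without cells; nearly all actives have a fitted effect of over 55% in size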
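Compounds were tested in concentration-response format on HT-1080-NT cells for 48 hours at 37 degrees C. Cell viability came from CellTiter-Glo luminescence; curves were classified by r2, response magnitude and activity.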
HT1080 IDH1KD tx: toxicity to HT-1080 IDH1 knockdown cells (counter line); HT-1080 IDH1 knockdown viability, ATP luminescence, 48 h; Potency, µM (highest dose often 46.1 µM), for inactives: at the highest dose activity, negative = toxicity, actives largely listed as cytotoxic; actives 2% (n = 360,000); AID 686971;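 note: potency is the fitted concentration of half-maximal effect; 0% = DMSO wells and -100% = cell-free medium wells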
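Cytotoxicity counter-line: IDH1KD HT-1080, 48 h, CellTiter-Glo. Curves classed by r2, magnitude and activity.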
TDP1 cell noCPT: qHTS for Inhibitors of human tyrosyl-DNA phosphodiesterase 1 (TDP1): qHTS in cells in absence of CPT. AID 686978, 2013. DT40 Tdp1-/- hTDP1 cells, no CPT, ATP luminescence, 48 h. actives 15% (n = 420,000). Potency, µM (top dose mostly 46.2 µM), without a hit: at the top dose activity change, negative = growth inhibition, hits mostly inhibitors; note: potency is the fitted concentration of half-maximal effect; nearly all actives have a fitted effect of over 55% in size
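Camptothecin absent (DMSO only). Human TDP1-complemented DT40 knockout cells, 400 cells/well, 37 °C for minimum 48 hr; ATP measured via CellTiter-Glo, 30 min dark incubation, luminescence.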
TDP1 cell CPT: DT40-hTDP1 cell growth loss with CPT | chicken DT40 Tdp1-/-;hTDP1 cells + 20 nM CPT, ATP luminescence, 48 h | actives 12% (n = 420,000) | Potency, µM (top dose mostly 46.2 µM), inactives show at the top dose activity change, negative = growth inhibition, usual class: inhibitors; note: potency is the fitted concentration of half-maximal effect; nearly all actives have a fitted effect of over 55% in size
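Chicken DT40 Tdp1-/- cells complemented with human TDP1, 400 cells/well, exposed to compounds plus 20 nM camptothecin for at least 48 h at 37 C; viability read as ATP content by CellTiter-Glo luminescence.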
IL1B secr inh: inhibitors of inflammasome signaling (IL-1 beta secretion) | THP-1 LPS/ATP IL-1B secretion, AlphaLISA, 16 h; hits give low values | activity change, % at 57.5 µM | AID 743279 | actives 4.7% (n = 360,000); in the data active = activity change below about -50%; inconclusive = mostly about -30% to -49%
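THP-1 cells pretreated 1 hr with compounds (up to 57.5 uM final), then stimulated with LPS (250 ng/mL final) plus ATP (1.25 mM final); secreted IL-1B measured by AlphaLISA after 16 hr, decreased signal indicating inhibition.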
* hit, by the source's call; ? = inconclusive; · = no result given; ! = not active in a repeat; [ ] = dose if it differs, or a comment. Hits are enriched below; roughly 19% of the tested compounds scored in any of these assays. Unless noted, calls come from the whole dose curve; as a rule, active = well fitted curve in the direction sought with a large enough effect; inconclusive = small, poorly fitted or top-dose-only effect, or another doubt; inactive = no such curve, though single readings can be large; an effect the other way counts as inactive or inconclusive. Unless noted, % is set by controls: 0 for no effect and ±100 for the full control effect.

SMILES	HT1080-NT tox	HT1080 IDH1KD tx	TDP1 cell noCPT	TDP1 cell CPT	IL1B secr inh
CC(=O)O/C(=C1\CC2C3CC=C4CC(OC(C)=O)CCC4(C)C3CCC2(C)C1=O)C(F)(F)F (configuration not stated)	1%	-6%	3.7µM*	4.6µM*	33
O=C(NCCc1ccc(Cl)cc1)C(=O)NCC(c1cccs1)S(=O)(=O)c1cccs1 (configuration not stated)	·	·	13µM*	?	·
COc1ccc(NC(=S)Nc2ncccc2C)c(OC)c1	7.1µM*	10µM*	?	-25%	-78*
O=C1CN=C(c2cc([N+](=O)[O-])ccc2Cl)c2cc([N+](=O)[O-])ccc2N1	0%	-17%	-19%	0%	-12
COc1ccc(/C=C/c2nc(-c3ccccc3O)n(-c3ccccc3)n2)cc1OC	·	·	10µM*	10µM*	·
O=C(CCC1CCCN(Cc2cccc3c2OCO3)C1)NCc1ccc(F)c(F)c1 (configuration not stated)	2%	-10%	?	?	-16
COc1cc2c(cc1O)C[C@H]1c3c(cc(O)c(OC)c3-2)CCN1C	22%	2%	-2%	-2%	0
CN1C2CCC1CC(OC(=O)C1CCC(C(=O)OC3CC4CCC(C3)N4C)(c3ccccc3)c3ccccc31)C2 (configuration not stated)	·	·	-10%[9.04 µM]	-9%[9.04 µM]	·
Cc1ncc(CNC(=O)N(CCCl)N=O)c(N)n1	-8%	14%	?	21µM*!	3
N#Cc1ccccc1NC(=O)c1cccn(Cc2ccccc2)c1=O	·	·	15µM*	18µM*	·
COc1ccc(OC)c(-n2c(O)c(C=NCc3ccc4c(c3)OCO4)c(=O)[nH]c2=O)c1	-1%	-5%	-8%	6%	-14
CC1(C)CC2CC(C)(CN2c2ncnc3ccccc23)C1 (configuration not stated)	?	?	9.2µM*	8.2µM*	-82*
COc1cc2c(cc1OC)[C@@H]1C(=O)c3ccc4c(c3OC1CO2)CC(C(C)C)O4 (some centres not stated)	·	·	0.082µM*	0.065µM*	·
O=[N+]([O-])O[C@H]1CO[C@H]2[C@@H]1OC[C@H]2O[N+](=O)[O-]	15%	-7%	9%	1%	6
Cc1cccc(NC(=O)CN2CCN(C(=O)COc3cccc(Br)c3)CC2)c1C	-1%	4%	?	-28%	-7
CCCNc1nc(-c2cc(C(=O)Nc3ccccc3)on2)cc(C(C)C)n1	-1%	-3%	?	?	-101*
CC1(C)COC(Nc2cccc(Cl)c2)=N1	12%	4%	-11%	-16%	0
CN1C(=O)NC(=O)/C(=C/c2ccc([N+](=O)[O-])s2)C1=O	-25%	-8%	3.3µM*	4.1µM*	-18
CC(=O)OC1CC(OC2C(O)CC(OC3C(O)CC(OC4CCC5(C)C(CCC6C5CCC5(C)C(C7=CC(=O)OC7)C(O)CC65O)C4)OC3C)OC2C)OC(C)C1OC1OC(CO)C(O)C(O)C1O (configuration not stated)	0.65µM*	1.3µM*	1.8µM*	1.5µM*	-80*
COP(=O)(OC)C(Nc1ccccn1)c1ccccc1 (configuration not stated)	7%	14%	0%	-2%	13
O=c1cccc2n1CC1CC2CN(CC(O)CN2CC3CC(C2)c2cccc(=O)n2C3)C1 (configuration not stated)	24%	15%	12%	3%	6
CSc1ccc(CN2CCN(C(=O)COc3ccc(C)cc3)CC2)cc1	0%	-14%	18µM*	?	-22
O=C(Nc1ccc2oc(-c3ccccc3F)nc2c1)c1ccc2c(c1)OCCO2	13µM*	?	15µM*	10µM*	-54*
CS(=O)(=O)c1ccc([C@@H](O)[C@@H](CF)NC(=O)C(Cl)Cl)cc1	28%	1%	2.9µM*	4.1µM*	16
COc1ccc2c(c1OC)C(=O)O[C@@H]2C1c2cc3c(cc2CCN1C)OCO3 (some centres not stated)	·	·	-13%	4%	·
SMILES	HT1080-NT tox	HT1080 IDH1KD tx	TDP1 cell noCPT	TDP1 cell CPT	IL1B secr inh
Cn1cccc1/C=C1/C(=O)NC(=O)N(Cc2ccccc2)C1=O	-17%	?	2.3µM*	4.6µM*	-22
CN1CC[C@@]23CCCCC2C1Cc1ccc(O)cc13 (some centres not stated)	·	·	-2%[9.04 µM]	9%[9.04 µM]	·
c1cncc(CNC2=NCCCCC2)c1	9%	19%	4%	2%	6
CN1[C@@H]2CC[C@H]1CC(OC1c3ccccc3CCc3ccccc31)C2 (some centres not stated)	16µM*	26µM*	2.6µM*	8.2µM*	?
Cc1ccccc1O	0%	3%	1%	14%	-5
CC1OC(OC2C(O)CC(OC3C(O)CC(OC4CCC5(C)C(CCC6C5CCC5(C)C(C7=CC(=O)OC7)C(O)CC65O)C4)OC3C)OC2C)CC(O)C1O (configuration not stated)	1µM*	0.58µM*	0.82µM*	1.5µM*	-99*
COCCCn1c(N)c(C(=O)Nc2ccccc2)c2nc3ccccc3nc21	?	?	?	29µM*	-76*
CCCCCC[C@H]1C(=O)O[C@H](C)[C@H](NC(=O)c2cccc(NC=O)c2O)C(=O)O[C@@H](C)[C@@H]1OC(=O)CC(C)C	·	·	0.019µM*	0.017µM*	·
Cc1cccc(CNCCc2c[nH]c3ccccc23)c1	15µM*	?	13µM*	16µM*	-75*
CC1(C)CC(=O)C(C=NCCN2CCN(C(=O)Cc3ccc(Cl)cc3)CC2)=C(O)C1	5%	6%	1%	-10%	8
O=C1N(c2ccc(Cl)cc2)C(c2cccnc2)N2CCCN12 (configuration not stated)	8%	7%	?	-21%	-14
Cc1ccc(-c2nc3ccccc3c(=O)n2-c2nccs2)cc1	3%	6%	-30%	-23%	18
CCCC[N+]12C3CC(C(CC)[C@H]1O)[C@@H]1C(O)C4(C[C@@H]12)c1ccccc1N(C)C34 (some centres not stated)	·	·	-10%[9.04 µM]	?	·
CC1=C2C3OC(=O)[C@H](C)[C@H]3CC[C@@]2(C)C=CC1=O (some centres not stated)	·	·	-16%	1%	·
COc1ccc(C(O)C(C)NC(C)C(O)c2ccc(OC)cc2)cc1 (configuration not stated)	2%	0%	-29%	?	0
